# Experimental data as given in PubChem BioAssay (NCATS).
# Where “and” joins values, the source holds several entries; their conditions need not be identical. Equal values may be shown once. Inconclusive results are not listed. Where a call stands in place of a potency, no number is given. Calls of active or inactive are those of the source. Unless noted, calls follow the shape of the dose curve; as a rule, active = well fitted curve in the direction sought with a large enough effect; inconclusive = small, poorly fitted or top-dose-only effect, or another doubt; inactive = no such curve, though single readings can be large; an effect the other way counts as inactive or inconclusive.
# Key:
# [1] = target: Thyrotropin-releasing hormone receptor (Homo sapiens) (UniProt P34981); experiment: qHTS for Small Molecule Agonists and Allosteric Enhancers of Human TRH Receptor: Validation Screen for Agonists (AID 493127;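 active = calcium activation more than 3 SD above the typical response in the agonist read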;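 also: intracellular calcium rise by fluo-8 fluorescence before TRH EC20 addition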); settings: TRH receptor agonist cell assay; at 2 µM; stronger effect = higher value
# Summary of the method: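 Read-out: intracellular calcium release measured kinetically by FDSS (fluo-8, ex 480/em 530 nm), 1 reading/s after a 10-cycle baseline. TRHR cells, 2000/well, cultured 18 h at 33.5C, dye-loaded at room temp. Compound-evoked positive calcium signal flags agonists.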
# [2] = Nrf2 qHTS screen for inhibitors: Validation (AID 493153; active = well fitted inhibition curve with a large enough effect in the main read-out, with a control signal flat, not every such curve was filed as active); settings: A549 ARE-Fluc reporter, 18-24 h; Potency: luciferase luminescence; viability change: measured here: cytotoxicity max response; luciferase luminescence, at 46.1 µM (top of the series)
# Summary of the method: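 Concentration-response test in A549 ARE_Fluc reporter cells (5% FBS OPTI-MEM), compound exposure 18-24 h at 37°C, 5% CO2. Cell viability measured first by CellTiter-Fluor fluorescence; ARE-driven luciferase luminescence then measured as Nrf2 activity.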
# [3] = qHTS for Inhibitors of Cell Surface uPA Generation: Validation Assay (AID 493164); settings: mouse cells, plasminogen activation; series mostly up to 38.3 µM;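 also: RAW 264.7 macrophage cells exposed to compound for 18 h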
# Summary of the method: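 Compounds are titrated over seven points (2.45 nM–38.3 uM final) onto pre-plated RAW 264.7 cells and incubated for 18 h. Retained intracellular ATP, measured with ATP-Lite, indicates blocked lethal factor entry.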
# [4] = target: Galactokinase (Homo sapiens) (UniProt P51570); experiment: qHTS Validation Assay for Inhibitors of Human Galactokinase (GALK) (AID 493189); settings: purified human GALK enzyme activity, qHTS 7-point titration; series mostly up to 57.5 µM
# Summary of the method: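 GALK (5 nM) with 35 uM ATP and 100 uM galactose in HEPES pH8.0, MgCl2, NaCl, DTT, BSA; 1 h at room temperature. Residual ATP read by Kinase-Glo Plus luminescence after 10 min.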
# [5] = Validation screen for small molecules that induce DNA re-replication in SW480 colon adenocarcinoma cells (AID 504364); settings: DNA re-replication phenotype (high-content imaging); series mostly up to 46.1 µM
# Summary of the method: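 Read-out: total Hoechst intensity of nuclei by fluorescence scanning imager; hits raise the fraction of nuclei with elevated DNA content. Cells received compound for 48 hr at 37 C before a 40 min stain.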
# [6] = target: Peptidyl-prolyl cis-trans isomerase NIMA-interacting 1 (Homo sapiens) (UniProt Q13526); experiment: qHTS Validation Assay to Find Inhibitors of Pin1 (AID 504536; active = well fitted inhibition curve with a large enough effect in the polarisation, with a control signal flat, not every such curve was filed as active; the % refers to the polarisation); settings: Pin1 fluorescence polarization peptide binding assay; series mostly up to 57.5 µM
# Summary of the method: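 Fluorescence polarization competition: compounds (titration) displace HiFluor-488-labeled Pin1-1b peptide from Pin1 (0.3 uM final) in pH 7.5 HEPES buffer with DTT, 10 min at room temperature; %Activity normalized to no-enzyme wells, curves fitted.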
# [7] = target: Phosphoglycerate kinase, glycosomal (Trypanosoma brucei brucei) (UniProt P07378); experiment: qHTS Validation Assay to Find Inhibitors of Phosphoglycerate Kinase (AID 504547); settings: enzymatic PGK inhibition, coupled luminescence read-out; series mostly up to 57.5 µM
# Summary of the method: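 In TEA buffer (100mM, pH 7.6) containing 5mM MgCl2 and 0.01% Tween-20, the GAPDH-coupled PGK reaction proceeded for 60 minutes at room temperature before a single luminescence reading using Kinase-Glo Plus.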
# [8] = target: phosphoglycerate mutase (Leishmania major) (UniProt Q4Q090); experiment: qHTS Validation Assay to Find Inhibitors of Phosphoglycerate Mutase (AID 504548); settings: biochemical enzyme activity; series mostly up to 57.5 µM
# Summary of the method: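 Lm PGAM 1.25nM final; 100 mM TEA pH 7.6, 5 mM MgCl2, 0.01% Tween-20; 45 min RT; Kinase-GloPlus, 10 min; end-point luminescence. Enzyme-free wells as negative controls.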
# [9] = target: Ubiquitin carboxyl-terminal hydrolase 1 (Homo sapiens) (UniProt O94782); experiment: Inhibitors of USP1/UAF1: Pilot qHTS (AID 504865); settings: purified USP1/UAF1, Ub-rhodamine cleavage fluorescence; series mostly up to 114 µM; also: nearly all actives have a fitted effect of over 35% in size; also: potency is read from the fitted curve at half-maximal effect
# Summary of the method: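 USP1/UAF1 complex (1nM) preincubated with compound 15 min at room temperature, then Ub-Rho substrate (150nM final) added. Fluorescence read kinetically at 480/540 nm, 6 reads every 60 seconds. Buffer: 50mM HEPES pH 7.8, 0.5mM EDTA, 0.1 mg/ml BSA, 1mM TCEP, 0.01% Tween-20.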
# [10] = qHTS for Inhibitors of ATXN expression: Validation of Cytotoxic Assay (AID 588349); settings: cytotoxicity counter-screen for ATXN expression inhibitors, cell viability; series mostly up to 57.1 µM
# Summary of the method: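 Cytotoxicity counter-screen: HEK293 cells exposed to compound titrations, 72 hr, 37 degrees C. Read-out is intracellular ATP (CellTiter Glo luminescence) as a viability measure.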
# [11] = qHTS for Inhibitors of ATXN expression: Validation (AID 588378); settings: cell-based ATXN2 expression reporter assay, luminescence; series mostly up to 57.1 µM; also: nearly all actives have a fitted effect of over 75% in size; also: potency is read from the fitted curve at half-maximal effect
# Summary of the method: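 Luminescence from an ATXN2-FFLuc reporter in HEK293 cells served as read-out after 24 h compound treatment at 37 degrees C; CellTiter-Fluor fluorescence was recorded first to assess viability.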
# [12] = target: DNA dC->dU-editing enzyme APOBEC-3G (Homo sapiens) (UniProt Q9HC16); experiment: qHTS for inhibitors of Vif-A3G interactions: Validation (AID 588379); settings: Vif-A3G protein interaction assay; series mostly up to 46.1 µM
# Summary of the method: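 Yellow fluorescence (Ex 488, Em 500-530) of Vif-coexpressing HeLa A3G-eYFP cells, scanned by Acumen cytometer, reports blocked A3G degradation. Cells plated at 700/well overnight at 37 deg C before compound addition, then a further overnight compound incubation at 37 deg C.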
# [13] = target: Glucocorticoid receptor (Homo sapiens) (UniProt P04150); experiment: qHTS assay for small molecule agonists of glucocorticoid receptor signaling (AID 588532; active = well fitted curve in the direction sought with a large enough effect in the signal ratio, with a control signal flat; the % refers to the signal ratio); settings: HeLa MMTV-bla, beta-lactamase ratio, agonist, 18 h; activation: stronger effect = higher value, percent of dexamethasone control, DMSO zero
# Summary of the method: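 MMTV-bla HeLa, beta-lactamase reporter; medium with 1% charcoal/dextran-stripped FBS; cpds up to 92 uM, 18 h, 37 C; CCF4 readout 460/530 nm; Hill fit → EC50, efficacy vs 0.1 uM dexamethasone = 100%.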
# Chain of Peptidyl-prolyl cis-trans isomerase NIMA-interacting 1 (Homo sapiens) (Q13526 whole entry, looked up): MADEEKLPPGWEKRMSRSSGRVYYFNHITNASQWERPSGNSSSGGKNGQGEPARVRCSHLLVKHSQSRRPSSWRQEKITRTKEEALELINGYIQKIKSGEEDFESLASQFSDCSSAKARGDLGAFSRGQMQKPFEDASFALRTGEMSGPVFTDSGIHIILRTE
# Chain of Galactokinase (Homo sapiens) (P51570 whole entry, looked up): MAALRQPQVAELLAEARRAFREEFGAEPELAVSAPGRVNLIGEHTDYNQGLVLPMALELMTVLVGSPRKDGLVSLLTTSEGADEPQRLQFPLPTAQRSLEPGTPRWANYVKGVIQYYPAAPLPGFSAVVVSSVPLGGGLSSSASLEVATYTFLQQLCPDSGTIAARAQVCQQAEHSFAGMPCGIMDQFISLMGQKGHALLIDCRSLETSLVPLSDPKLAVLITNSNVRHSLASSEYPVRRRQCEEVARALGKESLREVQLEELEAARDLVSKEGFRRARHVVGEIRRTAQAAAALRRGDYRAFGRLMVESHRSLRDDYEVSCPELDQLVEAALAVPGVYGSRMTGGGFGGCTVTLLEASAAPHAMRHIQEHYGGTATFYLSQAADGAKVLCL
# Chain of phosphoglycerate mutase (Leishmania major) (Q4Q090 1-553): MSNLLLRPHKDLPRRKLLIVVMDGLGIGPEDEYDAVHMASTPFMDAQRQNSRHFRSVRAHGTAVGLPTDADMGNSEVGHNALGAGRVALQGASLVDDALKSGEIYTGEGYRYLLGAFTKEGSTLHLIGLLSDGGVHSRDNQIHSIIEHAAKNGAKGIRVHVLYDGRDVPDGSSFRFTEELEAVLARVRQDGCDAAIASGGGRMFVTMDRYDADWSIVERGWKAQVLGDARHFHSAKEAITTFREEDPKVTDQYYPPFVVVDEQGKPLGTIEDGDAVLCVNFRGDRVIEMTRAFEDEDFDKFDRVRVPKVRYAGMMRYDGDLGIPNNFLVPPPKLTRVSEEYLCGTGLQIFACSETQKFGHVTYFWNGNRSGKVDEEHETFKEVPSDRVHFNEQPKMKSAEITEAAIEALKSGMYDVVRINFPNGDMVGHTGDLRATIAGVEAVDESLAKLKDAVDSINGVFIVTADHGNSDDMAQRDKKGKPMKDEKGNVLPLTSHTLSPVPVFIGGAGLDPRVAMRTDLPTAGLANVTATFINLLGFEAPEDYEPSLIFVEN
# Chain of Ubiquitin carboxyl-terminal hydrolase 1 (Homo sapiens) (O94782 whole entry, looked up): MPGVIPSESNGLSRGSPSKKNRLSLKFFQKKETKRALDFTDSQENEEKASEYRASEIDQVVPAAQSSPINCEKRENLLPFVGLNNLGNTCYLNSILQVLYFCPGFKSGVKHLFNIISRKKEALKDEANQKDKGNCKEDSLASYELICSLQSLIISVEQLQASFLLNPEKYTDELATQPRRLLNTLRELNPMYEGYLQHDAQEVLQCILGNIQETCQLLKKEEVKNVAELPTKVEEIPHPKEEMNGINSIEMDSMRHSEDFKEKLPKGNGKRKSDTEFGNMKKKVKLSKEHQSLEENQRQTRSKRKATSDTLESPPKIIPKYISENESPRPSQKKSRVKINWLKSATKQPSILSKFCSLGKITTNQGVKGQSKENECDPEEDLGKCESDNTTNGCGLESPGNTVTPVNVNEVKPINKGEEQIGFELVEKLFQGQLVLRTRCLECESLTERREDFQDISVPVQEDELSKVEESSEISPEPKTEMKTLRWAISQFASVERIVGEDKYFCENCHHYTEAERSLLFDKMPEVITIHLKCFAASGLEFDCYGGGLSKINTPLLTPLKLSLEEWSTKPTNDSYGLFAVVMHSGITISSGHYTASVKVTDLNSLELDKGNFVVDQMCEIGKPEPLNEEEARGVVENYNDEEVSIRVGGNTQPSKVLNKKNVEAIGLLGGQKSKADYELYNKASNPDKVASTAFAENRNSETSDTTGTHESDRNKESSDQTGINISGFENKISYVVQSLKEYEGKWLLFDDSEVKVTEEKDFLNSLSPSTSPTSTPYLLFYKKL
# Chain of Phosphoglycerate kinase, glycosomal (Trypanosoma brucei brucei) (P07378 whole entry, looked up): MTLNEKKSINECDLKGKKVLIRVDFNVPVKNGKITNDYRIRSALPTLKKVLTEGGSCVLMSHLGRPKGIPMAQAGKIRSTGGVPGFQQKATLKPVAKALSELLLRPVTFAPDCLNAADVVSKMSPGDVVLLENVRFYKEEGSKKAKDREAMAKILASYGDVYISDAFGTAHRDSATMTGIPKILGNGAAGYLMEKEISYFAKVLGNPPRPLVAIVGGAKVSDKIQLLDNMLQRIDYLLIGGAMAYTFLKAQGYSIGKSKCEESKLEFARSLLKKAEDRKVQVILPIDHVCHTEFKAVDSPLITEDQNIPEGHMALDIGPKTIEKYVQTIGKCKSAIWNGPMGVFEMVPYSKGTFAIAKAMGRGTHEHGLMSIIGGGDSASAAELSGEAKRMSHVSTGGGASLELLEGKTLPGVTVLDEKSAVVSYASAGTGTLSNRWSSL
# Chain of Thyrotropin-releasing hormone receptor (Homo sapiens) (P34981 whole entry, looked up): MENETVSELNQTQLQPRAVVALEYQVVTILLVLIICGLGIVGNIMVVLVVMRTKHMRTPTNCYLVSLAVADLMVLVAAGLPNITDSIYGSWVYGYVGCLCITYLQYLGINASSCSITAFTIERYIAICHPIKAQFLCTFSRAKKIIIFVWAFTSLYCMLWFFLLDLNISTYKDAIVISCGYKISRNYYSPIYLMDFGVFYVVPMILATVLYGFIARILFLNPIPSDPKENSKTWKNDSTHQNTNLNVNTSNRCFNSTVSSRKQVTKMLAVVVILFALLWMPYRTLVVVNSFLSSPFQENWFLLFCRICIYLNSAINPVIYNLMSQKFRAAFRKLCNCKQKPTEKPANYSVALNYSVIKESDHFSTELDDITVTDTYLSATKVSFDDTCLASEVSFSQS
# Chain of Glucocorticoid receptor (Homo sapiens) (P04150 whole entry, looked up): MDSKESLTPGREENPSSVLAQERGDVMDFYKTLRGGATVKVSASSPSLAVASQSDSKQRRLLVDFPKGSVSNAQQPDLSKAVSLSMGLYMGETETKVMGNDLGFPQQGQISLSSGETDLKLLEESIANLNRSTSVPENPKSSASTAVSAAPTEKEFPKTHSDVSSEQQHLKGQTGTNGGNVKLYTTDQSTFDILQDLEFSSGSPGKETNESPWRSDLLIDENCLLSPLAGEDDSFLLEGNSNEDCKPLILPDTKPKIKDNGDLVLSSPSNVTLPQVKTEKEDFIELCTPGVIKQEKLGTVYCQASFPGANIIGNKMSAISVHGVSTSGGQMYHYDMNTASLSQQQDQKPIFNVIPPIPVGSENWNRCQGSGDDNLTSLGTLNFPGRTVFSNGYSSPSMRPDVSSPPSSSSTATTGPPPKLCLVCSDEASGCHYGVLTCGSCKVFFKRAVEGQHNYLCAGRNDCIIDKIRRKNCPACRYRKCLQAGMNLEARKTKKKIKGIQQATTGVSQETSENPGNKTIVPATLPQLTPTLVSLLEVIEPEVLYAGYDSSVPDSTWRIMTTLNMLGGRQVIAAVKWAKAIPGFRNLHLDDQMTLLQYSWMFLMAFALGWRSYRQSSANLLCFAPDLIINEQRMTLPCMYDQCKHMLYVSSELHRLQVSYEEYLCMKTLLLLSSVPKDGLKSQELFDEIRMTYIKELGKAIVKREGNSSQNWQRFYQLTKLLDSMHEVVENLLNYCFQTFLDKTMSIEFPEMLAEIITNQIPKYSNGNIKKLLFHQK
# Chain of DNA dC->dU-editing enzyme APOBEC-3G (Homo sapiens) (Q9HC16 whole entry, looked up): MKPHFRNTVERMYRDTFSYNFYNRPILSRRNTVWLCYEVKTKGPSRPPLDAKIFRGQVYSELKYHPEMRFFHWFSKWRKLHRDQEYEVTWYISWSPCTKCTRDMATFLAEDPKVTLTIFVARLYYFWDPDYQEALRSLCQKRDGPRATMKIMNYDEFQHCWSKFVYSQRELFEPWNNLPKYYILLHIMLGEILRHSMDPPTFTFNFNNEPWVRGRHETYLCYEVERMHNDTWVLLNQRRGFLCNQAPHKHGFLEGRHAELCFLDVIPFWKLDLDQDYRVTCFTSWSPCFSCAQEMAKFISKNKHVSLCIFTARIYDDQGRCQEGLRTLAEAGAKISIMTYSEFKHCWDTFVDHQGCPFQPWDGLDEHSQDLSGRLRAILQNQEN
SMILES,activation [1],Potency [2],viability change [2],outcome [3],outcome [4],outcome [5],outcome [6],outcome [7],outcome [8],Potency [9],Potency [10],Potency [11],outcome [12],activation [13]
O=C(O)CCCCCCCC(=O)O,-3.19% (inactive),inactive,9.01%,inactive,inactive,inactive,inactive,inactive,inactive,inactive,inactive,inactive,–,–
C[N+](C)(C)CCOC(N)=O,30.9% (active),inactive,14%,inactive,inactive,inactive,inactive,inactive,inactive,inactive,inactive,inactive,–,–
NC(=O)c1ncn([C@@H]2O[C@H](CO)[C@@H](O)[C@H]2O)c1O,1.12% (inactive),inactive,2.79%,inactive,inactive,inactive,–,inactive,inactive,inactive,inactive,inactive,–,–
CN(C)CCCN1c2ccccc2Sc2ccccc21,8% (inactive),inactive,1.11%,inactive,inactive,–,inactive,inactive,inactive,inactive,–,–,–,–
c1ccc2c(c1)CCCC2C1=NCCN1 (stereo not drawn),1.25% (inactive),inactive,-0.882%,inactive,inactive,inactive,inactive,inactive,–,inactive,inactive,inactive,–,–
CC(C)(C)NCC(O)c1cc(O)cc(O)c1 (stereo not drawn),0.438% (inactive),inactive,2.92%,inactive,inactive,inactive,inactive,inactive,–,inactive,inactive,inactive,–,–
CC(=O)[C@]1(O)Cc2c(O)c3c(c(O)c2[C@@H](O[C@H]2C[C@H](N)[C@H](O)[C@H](C)O2)C1)C(=O)c1ccccc1C3=O,17.9% (inactive),inactive,-47.3%,inactive,inactive,–,–,inactive,–,50.1 µM (active) and 39.8 µM (active),–,–,–,–
O=C(CCCN1CCC(O)(c2cccc(C(F)(F)F)c2)CC1)c1ccc(F)cc1,3.56% (inactive),inactive,-9.85%,inactive,–,inactive,inactive,–,–,inactive,inactive,–,–,–
COc1ccc(CN(CCN(C)C)c2ccccn2)cc1,1.25% (inactive),inactive,0.301%,inactive,inactive,inactive,inactive,inactive,–,inactive,inactive,–,inactive,-0.651% (inactive)
CC1=C(C)C(=O)C(CCCCC#CCCCC#CCO)=C(C)C1=O,-4.88% (inactive),inactive,5.77%,inactive,inactive,inactive,inactive,inactive,inactive,–,–,20 µM (active),–,–
